From PubChem BioAssay (NCI)
About 83,000 compounds went through this panel and 20% of them were active in at least one assay; those are over-represented in the sample as a whole.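 Growth was measured after 48 h exposure to one concentration of compound in 96-well plates. Values under 10 count as active.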 A number with no mark means an inactive call. Active and inactive are the calls of the source.

tested on: UO-31 renal; assay: NCI-60 one-dose screen, 48 h (100 = growth as untreated, 0 = no growth, -100 = all killed); details: 10 µM unless noted
Procedure: Growth inhibition of the UO-31 human tumor cell line is measured as a screen for anti-cancer activity. Cells are grown in 96 well plates and exposed to the test compound for 48 hours. Compounds are tested at a single concentration, which is 10^-5 M for most compounds. The reported endpoint is percent growth (GI% or GIPRCNT), where numbers from 0 - 100% represent growth inhibition, and numbers from -100% - 0 represent cell death. For example, a value of 40 represents 60% growth inhibition. A value of 0 means no net growth occurred over the course of the experiment. A value of -40 indicates 40% of cells at the beginning of the experiment died by the end of the experiment. A value of -100 means all cells are dead at the end of the experiment.
NCI-60 Human Tumor Cell Lines Screen was performed using the standard one-dose NCI protocol, which is described in more detail at https://dtp.cancer.gov/discovery_development/nci-60/default.htm.
Compounds with GIPRCNT values below 10 were considered active. Activity score was based on GIPRCNT using the following formula: […]
Score is 0 for GIPRCNT values of 100 or above, 50 for GIPRCNT values of 0, and 100 for GIPRCNT values of -100.

Row | SMILES | growth
1 | Cc1ccc(-n2c(-c3ccccc3)c(-c3ccccc3)c3c(SCC(=O)n4[nH]c(N)cc4=O)ncnc32)cc1 | 71.9%
2 | CC(=O)O[C@]1(C(C)=O)CCC2C3C[C@H](C)C4=CC(=O)CC[C@]4(C)C3CC[C@@]21C (stereo not given in full) | 65.6%
3 | Cc1nn(-c2ccccc2)c(Cl)c1/C=C(/NC(=O)c1ccccc1)c1nc2ccccc2[nH]1 | 80.2%
4 | Cc1cccc(NC(=O)N/C(N)=N/c2nc(C)c(C)s2)c1 | 64.3%
5 | O=C1/C(=C\c2c[nH]c3ccccc23)c2ccccc2N1c1c(Cl)cccc1Cl | 20.7%
6 | COc1ccc2cc(-c3cc(OC)c(OC)c(OC)c3)c(=O)oc2c1 | 87.7%
7 | CCN(CCNc1ccc(C)c2sc3ccccc3c(=O)c12)CC(C)(C)O | 70.2%
8 | CC(C)C(=O)Nc1n[nH]c2cc(-c3cccc(NS(=O)(=O)C4CC4)c3)ccc12 | 56.7%
9 | COc1ccc2c(c1)O/C(=C\c1cccc(OCC(=O)Nc3nc4ccccc4s3)c1)C2=O | -61.3% (active)
10 | COc1cc(C(=O)/C=C/c2c(C(F)(F)F)nc3sccn23)cc(OC)c1OC | -29.6% (active)
11 | c1ccc2cc3nc4cc5ccccc5cc4nc3cc2c1 | 89%
12 | O=c1ccn2nc3ccccc3c2[nH]1 | 76.6%
13 | CCc1ccccc1NC(=O)/C(C#N)=C/c1ccc(OC)cc1 | 80.5%
14 | COc1ccc2c(c1)O/C(=C/c1ccc(OCC(=O)c3ccccc3)cc1)C2=O | -29.2% (active)
15 | COc1cccc(C(=O)NCCNc2cc(-c3cn(-c4ccccc4)nc3-c3cccc(OC)c3)ccn2)c1 | 39.9%
16 | CC1(C)CC(=O)C2=C(C1)N(c1ccc(OC(F)(F)F)cc1)C(N)=C(C#N)C2c1ccc(Cl)cc1 (stereo not given) | 89.9%
17 | CCCCCCCC/C=C\CCCCCCCCOc1ccccc1CC(=O)NCC[N+](C)(C)C | 79.6%
18 | Cc1cc(N2CCCC2)nc(NCc2cc(Nc3ccnc4cc(Cl)ccc34)ccc2F)n1 | -59.1% (active)
19 | Cc1cccc(Cc2cnc(NC(=O)c3ccc4nnsc4c3)s2)c1 | 78.5%
20 | O=[N+]([O-])c1ccc(OCCO)cc1 | 86.2%

Row | SMILES | growth
21 | Cc1ccc(S(=O)(=O)N/N=C\c2cc(Cl)ccc2O)cc1 | 83.7%
22 | COc1ccc2c(c1)[nH]c(=O)c1c3cccnc3cn21 | 41%
23 | COc1ccc(C2CC(c3cccc(OC)c3)=NN2C(=O)c2cc(OC)c(OC)c(OC)c2)cc1 (stereo not given) | 27.4%
24 | O=C1/C(=C\c2cccnc2)SC(=S)N1CCc1ccc(O)cc1 | 37.4%
25 | Cc1cc(NCc2cc(Nc3ccnc4cc(Cl)ccc34)ccc2F)nc(N2CCN(C)CC2)n1 | -8.37% (active)
26 | N/C(=N/N=C/c1ccccc1)N/N=C\c1ccccc1 | 68.2%
27 | NC(=N\N=C/c1ccccc1[N+](=O)[O-])/C(N)=N\N=C/c1ccccc1[N+](=O)[O-] | 116%
28 | CN(C)CC1=NC2SC=C(c3ccccc3)C2C(=O)N1CC#N (stereo not given) | 13.2%
29 | COc1cc2c(cc1-c1c(C)noc1C)ncc1nc(C3CCC(F)(F)CC3)n(C3CCC(OC(F)F)CC3)c12 (stereo not given) | 18.2%
30 | Cc1nn(-c2ccccc2)c(Oc2ccc(Cl)cc2)c1/C=N\N=c1/sc2ccccc2n1C | 62.1%
31 | COc1ccc2[nH]c(O)c(C(=Nc3ccc(N(C)C(=O)CN4CCN(C)CC4)cc3)c3ccccc3)c2c1 | 18.8%
32 | Cc1ccc(S(=O)(=O)n2cc(CNc3ccc(N4CCOCC4=O)cc3)c3ccccc32)cc1 | 43.3%
33 | O=c1c2cc(F)ccc2sc2c(NCCN3CCCCC3)nc3ccccc3c12 | 27.1%
34 | Clc1cccc(Cl)c1/C=C/c1cc(/C=C/c2c(Cl)cccc2Cl)[nH]n1 | 51%
35 | N#Cc1c(-c2cccc(Cl)c2)cc(-c2cccc(Cl)c2)[nH]c1=O | 74%
36 | Fc1c[c-]c(-c2ccccn2)c(F)c1.[CH3-].[Pt+2].c1ccc(P(C[PH+](c2ccccc2)c2ccccc2)c2ccccc2)cc1 | -98.2% (active)
37 | COc1cccc(-c2nc3sccn3c2-c2ccnc(NCCNS(=O)(=O)c3cccc(Cl)c3)c2)c1 | 12.9%
38 | CCN(CC)CCCNc1ccc(Nc2ccc(OC)cc2)cc1 | 48%
39 | COc1ccc(S(=O)(=O)NCCNc2nccc(-c3c(-c4cccc(F)c4)nc4sccn34)n2)cc1 | 20.3%
40 | Cc1cc(O)c(C2=NN(c3ccc(S(N)(=O)=O)cc3)C(c3ccccc3Cl)C2)cc1Cl (stereo not given) | 16.5%
